# Measured values: PubChem BioAssay (NCATS)
# “And” between values parts separate entries of the source, which are not always exact repeats. Equal values may be shown once. Inconclusive results are not listed. The source made the active and inactive calls. Unless noted, the call rests on the fitted dose curve; in most records, active means well fitted curve in the direction sought with a large enough effect; inconclusive means small, poorly fitted or top-dose-only effect, or another doubt; inactive means no such curve, though single readings can be large; an effect the other way counts as inactive or inconclusive.
# What was measured:
# [1] = target: Estrogen receptor (Homo sapiens) (UniProt P03372); test: qHTS assay for small molecule antagonists of estrogen receptor alpha signaling (AID 588513; active means well fitted curve in the direction sought with a large enough effect in the signal ratio, with a control signal flat, not every such curve was filed as active; the % refers to the signal ratio; further: on the % scale 0 is the no-effect control and ±100 the full control effect)
# Sequence of Estrogen receptor (Homo sapiens) (P03372 whole entry, looked up): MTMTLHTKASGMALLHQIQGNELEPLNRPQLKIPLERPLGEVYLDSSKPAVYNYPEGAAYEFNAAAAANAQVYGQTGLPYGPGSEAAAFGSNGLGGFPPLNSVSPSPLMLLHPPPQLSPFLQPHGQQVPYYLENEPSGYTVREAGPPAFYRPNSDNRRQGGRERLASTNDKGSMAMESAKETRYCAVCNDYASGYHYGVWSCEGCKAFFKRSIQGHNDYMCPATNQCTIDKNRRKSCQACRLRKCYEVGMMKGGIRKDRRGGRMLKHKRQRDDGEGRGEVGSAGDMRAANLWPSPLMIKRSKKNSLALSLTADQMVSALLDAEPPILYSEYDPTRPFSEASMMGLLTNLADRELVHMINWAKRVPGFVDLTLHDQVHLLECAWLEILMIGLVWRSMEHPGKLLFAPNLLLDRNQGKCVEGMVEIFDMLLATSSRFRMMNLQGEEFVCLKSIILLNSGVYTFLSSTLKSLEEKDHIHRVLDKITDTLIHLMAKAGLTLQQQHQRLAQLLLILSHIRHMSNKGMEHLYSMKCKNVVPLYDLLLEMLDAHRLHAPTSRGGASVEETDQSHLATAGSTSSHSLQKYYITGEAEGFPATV
# How it was run: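 Beta-lactamase reporter, antagonist mode, HEK 293 GripTite cells; 0.5nM E2 stimulus, 18 h, 37 C; CCF4 dye 2 h RT; fluorescence. IC50 and efficacy from Hill fits, normalized to E2 and DMSO.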
# [2] = target: Estrogen receptor (Homo sapiens) (UniProt P03372); test: qHTS assay for small molecule agonists of estrogen receptor alpha signaling (AID 588514; calls by dose curve;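 further: 0% = vehicle only and 100% = reference agonist; nearly all actives have a fitted effect of over 70% in size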)
# How it was run: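 EC50 and efficacy came from Hill fits of beta-lactamase reporter signal (CCF4 dye, 2 h at room temperature) scaled between DMSO and 20 nM 17-beta-estradiol. Agonist mode: HEK293 ER-alpha-UAS-bla cells in charcoal/dextran-stripped serum medium, 18 h compound exposure at 37 C.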
# [3] = target: Glucocorticoid receptor (Homo sapiens) (UniProt P04150); test: qHTS assay for small molecule agonists of glucocorticoid receptor signaling (AID 588532; active means well fitted curve in the direction sought with a large enough effect in the signal ratio, with a control signal flat; the % refers to the signal ratio;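 further: 100% = dexamethasone at 0.1 µM and 0% = DMSO only wells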); details: HeLa MMTV-bla, beta-lactamase ratio, agonist, 18 h; stronger effect = higher value; percent of dexamethasone control, DMSO zero
# Sequence of Glucocorticoid receptor (Homo sapiens) (P04150 whole entry, looked up): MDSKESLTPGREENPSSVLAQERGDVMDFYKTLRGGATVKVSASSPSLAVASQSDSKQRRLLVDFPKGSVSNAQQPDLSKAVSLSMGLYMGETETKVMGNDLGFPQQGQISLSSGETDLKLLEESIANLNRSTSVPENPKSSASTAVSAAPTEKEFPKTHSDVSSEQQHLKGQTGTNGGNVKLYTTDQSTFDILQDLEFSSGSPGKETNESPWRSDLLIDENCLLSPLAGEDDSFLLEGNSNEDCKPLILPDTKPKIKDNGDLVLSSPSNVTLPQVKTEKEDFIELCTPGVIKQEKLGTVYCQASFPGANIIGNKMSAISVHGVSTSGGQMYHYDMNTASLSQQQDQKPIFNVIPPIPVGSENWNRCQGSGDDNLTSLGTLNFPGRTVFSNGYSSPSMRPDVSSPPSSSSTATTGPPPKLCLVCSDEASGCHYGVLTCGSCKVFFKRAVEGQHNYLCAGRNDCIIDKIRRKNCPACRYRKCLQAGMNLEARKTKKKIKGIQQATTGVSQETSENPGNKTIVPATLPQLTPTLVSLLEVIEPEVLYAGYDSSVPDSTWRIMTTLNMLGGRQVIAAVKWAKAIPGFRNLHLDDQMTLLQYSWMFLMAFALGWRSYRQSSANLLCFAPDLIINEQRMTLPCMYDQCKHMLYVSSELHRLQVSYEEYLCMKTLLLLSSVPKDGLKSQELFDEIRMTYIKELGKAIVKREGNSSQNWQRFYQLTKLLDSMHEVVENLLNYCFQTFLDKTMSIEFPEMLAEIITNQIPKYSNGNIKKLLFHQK
# How it was run: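 Titration series, up to 92 uM, applied to GRE-bla HeLa cells for 18 h at 37 C. Detection by CCF4 FRET substrate after 2 h at RT.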
# [4] = qHTS assay for small molecule antagonists of peroxisome proliferator-activated receptor delta signaling (AID 588535); details: HEK293T PPARd-UAS-bla, beta-lactamase FRET ratio, 18 h; 460 nm channel;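 further: cells co-treated with a PPAR-delta agonist as stimulator during compound exposure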
# How it was run: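 Inhibition of PPAR-delta response element-driven beta-lactamase expression is measured in HEK293T cells exposed to a compound titration series for 18 hrs at 37 C. Half-maximal inhibition comes from Hill equation fitting.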
# [5] = target: Peroxisome proliferator-activated receptor gamma (Homo sapiens) (UniProt P37231); test: qHTS assay for small molecule agonists of peroxisome proliferator-activated receptor gamma signaling (AID 588536; active means well fitted curve in the direction sought with a large enough effect in the signal ratio, with a control signal flat, not every such curve was filed as active; the % refers to the signal ratio;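 further: 0% = DMSO basal wells and 100% = rosiglitazone at 2 µM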)
# Sequence of Peroxisome proliferator-activated receptor gamma (Homo sapiens) (P37231 whole entry, looked up): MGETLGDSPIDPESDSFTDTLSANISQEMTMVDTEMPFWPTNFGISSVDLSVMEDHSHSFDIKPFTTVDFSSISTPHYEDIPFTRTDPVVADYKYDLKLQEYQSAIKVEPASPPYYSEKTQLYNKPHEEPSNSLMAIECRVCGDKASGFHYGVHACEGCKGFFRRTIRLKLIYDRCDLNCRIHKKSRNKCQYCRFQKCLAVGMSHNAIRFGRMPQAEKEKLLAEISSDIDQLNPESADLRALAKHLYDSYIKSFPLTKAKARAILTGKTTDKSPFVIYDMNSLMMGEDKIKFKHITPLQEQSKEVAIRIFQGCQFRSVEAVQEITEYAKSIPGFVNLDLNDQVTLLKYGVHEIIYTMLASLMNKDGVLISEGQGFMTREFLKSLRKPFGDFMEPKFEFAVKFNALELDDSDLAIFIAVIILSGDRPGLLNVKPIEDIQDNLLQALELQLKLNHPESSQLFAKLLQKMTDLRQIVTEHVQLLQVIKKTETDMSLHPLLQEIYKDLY
# How it was run: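 Cells were plated and held 6–6.5 h at 37 C, then compounds were added as a titration series. After a further 16 h, CCF4 dye was loaded for 2 h at room temperature and emission at 460/530 nm recorded.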
# [6] = qHTS assay for small molecule agonists of retinoid X receptor alpha signaling (AID 588544; calls by dose curve;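 on activation: 0% = DMSO basal wells and 100% = reference agonist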); details: HEK293T RXRa-UAS-bla, beta-lactamase reporter, 18 h; 530 nm emission
# [7] = target: Retinoic acid receptor RXR-alpha (Homo sapiens) (UniProt P19793); test: as above
# Sequence of Retinoic acid receptor RXR-alpha (Homo sapiens) (P19793 whole entry, looked up): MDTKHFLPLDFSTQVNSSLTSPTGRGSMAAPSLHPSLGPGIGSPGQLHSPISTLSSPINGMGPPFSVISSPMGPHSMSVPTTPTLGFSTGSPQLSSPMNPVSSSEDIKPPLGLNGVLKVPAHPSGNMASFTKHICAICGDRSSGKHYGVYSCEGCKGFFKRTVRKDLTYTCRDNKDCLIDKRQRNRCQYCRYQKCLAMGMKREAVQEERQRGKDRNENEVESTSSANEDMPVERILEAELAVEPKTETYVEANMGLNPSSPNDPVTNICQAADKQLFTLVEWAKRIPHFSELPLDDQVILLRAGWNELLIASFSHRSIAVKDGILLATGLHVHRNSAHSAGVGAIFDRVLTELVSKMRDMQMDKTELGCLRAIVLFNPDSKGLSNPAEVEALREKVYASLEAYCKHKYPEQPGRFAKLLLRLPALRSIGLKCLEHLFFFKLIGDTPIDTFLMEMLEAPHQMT
# [8] = target: Thyroid hormone receptor beta (Homo sapiens) (UniProt P10828); test: qHTS assay for small molecule agonists of thyroid hormone receptor beta signaling (AID 588545; calls by dose curve)
# Sequence of Thyroid hormone receptor beta (Homo sapiens) (P10828 whole entry, looked up): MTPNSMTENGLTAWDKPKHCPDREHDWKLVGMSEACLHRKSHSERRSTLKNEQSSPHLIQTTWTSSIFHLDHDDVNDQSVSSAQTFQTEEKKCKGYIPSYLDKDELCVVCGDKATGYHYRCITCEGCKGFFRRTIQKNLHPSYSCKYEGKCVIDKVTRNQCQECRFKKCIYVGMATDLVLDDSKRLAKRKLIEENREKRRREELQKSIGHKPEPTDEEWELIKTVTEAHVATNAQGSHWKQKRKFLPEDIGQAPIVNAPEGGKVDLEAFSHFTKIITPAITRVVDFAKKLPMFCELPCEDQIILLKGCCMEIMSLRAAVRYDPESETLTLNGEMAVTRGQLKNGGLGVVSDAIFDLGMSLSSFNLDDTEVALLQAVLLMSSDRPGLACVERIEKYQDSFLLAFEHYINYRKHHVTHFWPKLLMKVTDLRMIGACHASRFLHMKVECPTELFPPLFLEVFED
# How it was run: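 In this cell-based screen, titrated compounds act on HEK 293 cells held in medium with 2% charcoal/dextran FBS, NEAA and pyruvate for 18 hrs at 37 C. Responses are expressed relative to T3 (10 nM) as 100% and basal DMSO as 0%.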
# [9] = qHTS assay for small molecule antagonists of retinoid X receptor alpha signaling (AID 588546; active means well fitted inhibition curve with a large enough effect in the signal ratio, with a control signal flat, not every such curve was filed as active; the % refers to the signal ratio;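 further: cells stimulated with 9-cis-retinoic acid as agonist; on the % scale 0 is the no-effect control and ±100 the full control effect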); details: HEK293T RXRa-UAS-bla, beta-lactamase ratio, antagonist mode; measured here: W530 green channel, cytotoxicity proxy
# How it was run: (§1)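 Beta-lactamase reporter inhibition, read as CCF4 fluorescence ratio (ex 405, em 460/530 nm) after 2 h at RT. HEK293T UAS-bla cells, 2500/well, were stimulated with 9-cis-RA at 500 or 100 nM final alongside test compound for 18 h at 37 C.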
# [10] = target: Retinoic acid receptor RXR-alpha (Homo sapiens) (UniProt P19793); test: as above; details: HEK293T RXRa-UAS-bla, beta-lactamase ratio, antagonist mode
# How it was run: as §1
# [11] = target: Thyroid hormone receptor beta (Homo sapiens) (UniProt P10828); test: qHTS assay for small molecule antagonists of thyroid hormone receptor beta signaling (AID 588547; active means well fitted inhibition curve with a large enough effect in the signal ratio, with a control signal flat, not every such curve was filed as active; the % refers to the signal ratio;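 further: cells stimulated with 0.4 nM T3 agonist during compound exposure; series mostly up to about 77 µM; on the % scale 0 is the no-effect control and ±100 the full control effect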); details: TR-UAS-bla HEK293, beta-lactamase ratio, antagonist mode, 18 h
# How it was run: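 TR-UAS-bla GripTite HEK293 cells in 2% charcoal/dextran FBS medium were preincubated 4 h at 37 C, given compound (0.59 nM to 92 uM) plus 0.4 nM T3 (final) for 18 h, then CCF4 for 2 h at RT; Hill fit gave IC50.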
# [12] = qHTS assay for small molecule activators of the nuclear factor-kappa B (NF-kB) signaling pathway (AID 651749; active means well fitted activation curve with a large enough effect in the signal ratio; the % refers to the signal ratio; further: series mostly up to about 77 µM; % of control where 0% means no effect); details: NF-kB-bla ME-180 cells, beta-lactamase FRET ratio, 16 h; activation: stronger effect = higher value
# How it was run: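 Human ME-180 cervical cells with an NF-kB-bla construct; compounds added via 23 nL pin transfer, DMSO as vehicle; incubation 16 hr. Reporter activity measured by FRET disruption.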
# [13] = qHTS assay for environmental chemicals that activate the Aryl hydrocarbon Receptor (AhR) signaling pathway (AID 651777); details: 1A2-DRE human hepatoma cells, luciferase, 24 h; activation: stronger effect = higher value; further: % of control where 0% means no effect; nearly all actives have a fitted effect of over 15% in size
# How it was run: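 Stable CYP1A2 promoter/DRE-luciferase human hepatoma line treated 24 hr; One-Glo luminescence, 30 min RT.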
# [14] = target: Peroxisome proliferator-activated receptor alpha (Homo sapiens) (UniProt Q07869); test: qHTS assay for small molecule agonists of the peroxisome proliferator-activated receptor alpha (PPARalpha) signaling pathway (AID 651778); details: PathHunter PPARalpha complementation, chemiluminescence, 6 h; max response: stronger effect = higher value; further: % of control where 0% means no effect
# Sequence of Peroxisome proliferator-activated receptor alpha (Homo sapiens) (Q07869 whole entry, looked up): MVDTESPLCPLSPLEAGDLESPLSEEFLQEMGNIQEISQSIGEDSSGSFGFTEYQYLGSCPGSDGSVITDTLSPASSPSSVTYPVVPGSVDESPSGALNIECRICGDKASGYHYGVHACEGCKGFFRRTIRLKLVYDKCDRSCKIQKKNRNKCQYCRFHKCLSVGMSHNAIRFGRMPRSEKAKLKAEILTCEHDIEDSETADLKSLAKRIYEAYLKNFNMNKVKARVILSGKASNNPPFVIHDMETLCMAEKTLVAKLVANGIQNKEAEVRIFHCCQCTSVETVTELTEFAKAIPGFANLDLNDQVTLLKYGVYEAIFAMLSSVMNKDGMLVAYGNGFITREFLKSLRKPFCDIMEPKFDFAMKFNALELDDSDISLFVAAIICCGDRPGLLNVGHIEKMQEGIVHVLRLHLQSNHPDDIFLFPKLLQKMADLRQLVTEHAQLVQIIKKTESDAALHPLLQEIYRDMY
# How it was run: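 Cells plated at 2,000/well and held overnight at 37 C, 5% CO2, then compound added by pin tool for 6 hr; after PathHunter detection reagent and 60 min at room temperature, chemiluminescence from enzyme complementation was read.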
# [15] = qHTS assay for small molecule agonists of the antioxidant response element (ARE) signaling pathway measured by Nrf2-dependant transcriptional activity - cell viability counter screen (AID 720653; active means well fitted curve in the direction sought with a large enough effect in the repeat runs; an effect the other way counts as inactive or inconclusive; further: on the % scale 0 is the no-effect control and ±100 the full control effect); details: ARE-bla HepG2 viability, CellTiter-Glo ATP luminescence, 16 h; max response: stronger effect = lower value
# How it was run: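 ARE-bla HepG2 cells (2,000/well) rested 5 hrs at 37C/5% CO2, then exposed to compounds in DMSO for 16 hrs. Viability was read in the same wells as intracellular ATP by luminescence, 30 min at room temperature after reagent addition.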
# [16] = qHTS assay for cell viability of HEK293 cells (AID 743288); details: ATP luminescence (CellTiter-Glo), 18 h; max response: stronger effect = lower value; further: on the % scale 0 is the no-effect control and ±100 the full control effect; nearly all actives have a fitted effect of over 50% in size
# How it was run: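 ATP luminescence (CellTiter-Glo) reports metabolically competent cell number after parental HEK293 cells, 2,000/well, were treated with DMSO-dissolved compounds for 18 h at 37 C; reagent incubation 30 min, room temperature.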
# [17] = qHTS assay for cell viability of the p53RE-bla HCT-116 cell line (AID 743292); further: on the % scale 0 is the no-effect control and ±100 the full control effect; nearly all actives have a fitted effect of over 55% in size
# How it was run: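 Readout: CellTiter-Glo luminescence after 30 min RT. Treatment: compounds in DMSO, 16 h, 37 C. Cells: CellSensor p53RE-bla HCT-116, 4,000/well, preincubated 5 h.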
# [18] = target: Nuclear receptor subfamily 1 group I member 2 (Rattus norvegicus) (UniProt Q9R1A7); test: qHTS assay for small molecule activators of the rat pregnane X receptor (rPXR) signaling pathway (AID 651751; call rule not given here; further: 0% is about no effect); details: rPXR reporter cells, luciferase (One-Glo), 24 h
# Sequence of Nuclear receptor subfamily 1 group I member 2 (Rattus norvegicus) (Q9R1A7 whole entry, looked up): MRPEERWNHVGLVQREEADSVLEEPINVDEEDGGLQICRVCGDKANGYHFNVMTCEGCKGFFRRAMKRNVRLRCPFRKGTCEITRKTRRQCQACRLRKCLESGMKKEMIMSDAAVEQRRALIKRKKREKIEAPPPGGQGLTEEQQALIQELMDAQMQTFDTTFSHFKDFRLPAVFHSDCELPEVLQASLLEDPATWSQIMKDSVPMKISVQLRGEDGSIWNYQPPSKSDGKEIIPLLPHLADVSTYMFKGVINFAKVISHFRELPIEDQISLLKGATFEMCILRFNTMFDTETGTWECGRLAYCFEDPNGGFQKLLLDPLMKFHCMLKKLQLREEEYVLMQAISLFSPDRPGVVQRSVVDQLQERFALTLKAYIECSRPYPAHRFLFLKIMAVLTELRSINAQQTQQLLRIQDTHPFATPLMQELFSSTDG
# [19] = qHTS assay for small molecule activators of the human pregnane X receptor (PXR) signaling pathway (AID 720659; call rule not given here; further: 0% is about no effect)
# [20] = target: Vitamin D3 receptor (Homo sapiens) (UniProt P11473); test: qHTS assay for small molecule antagonists of vitamin D receptor signaling (AID 588541; calls by dose curve)
# Sequence of Vitamin D3 receptor (Homo sapiens) (P11473 whole entry, looked up): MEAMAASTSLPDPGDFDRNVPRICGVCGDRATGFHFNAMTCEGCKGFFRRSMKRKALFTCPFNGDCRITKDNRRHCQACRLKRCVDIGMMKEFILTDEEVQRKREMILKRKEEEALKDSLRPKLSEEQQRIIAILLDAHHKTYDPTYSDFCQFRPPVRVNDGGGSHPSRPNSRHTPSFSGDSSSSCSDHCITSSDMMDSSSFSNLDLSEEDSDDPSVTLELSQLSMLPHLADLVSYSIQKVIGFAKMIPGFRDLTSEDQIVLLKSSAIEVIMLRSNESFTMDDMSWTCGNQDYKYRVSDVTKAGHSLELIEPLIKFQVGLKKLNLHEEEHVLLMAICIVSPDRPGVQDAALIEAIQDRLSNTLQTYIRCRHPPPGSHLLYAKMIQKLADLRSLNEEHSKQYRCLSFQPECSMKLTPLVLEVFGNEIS
# How it was run: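 VDR-UAS-bla HEK293T cells (2000/well, 2% charcoal-stripped FBS) were treated with titrated compounds plus 1-alpha,25-dihydroxyvitamin D3 (50 nM or 3 nM final) for 16 h at 37 C. CCF4 beta-lactamase fluorescence was read; Hill fits gave IC50.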
SMILES,Potency [1],Potency [2],activation [3],max response [4],outcome [5],max response [6],Potency [7],Potency [8],max response [9],max response [10],activity change % (negative = inhibition) [11],activation [12],activation [13],max response [14],max response [15],max response [16],Potency [17],max response [18],outcome [19],Potency [20]
O=C(OCCOCCOC(=O)c1ccccc1)c1ccccc1,inactive,inactive,-2.84% (inactive),59.9%,inactive,-16.7%,inactive,inactive,-7.11%,4.89% (inactive),0.94% (inactive),0.298% (inactive),1.92% (inactive),-0.375% (inactive),-6.77% (inactive),-9.08% (inactive),inactive,2.6% (inactive),inactive,
CCCCCCCCCCCO,inactive,inactive,,-7.63%,inactive,-10.8%,inactive,inactive,,,9.58% (inactive),0.0542% (inactive),-0.0375% (inactive),1.65% (inactive),3.39% (inactive),4.45% (inactive),inactive,2% (inactive),,
N[C@@H]1[C@@H](O)[C@H](O)[C@@H](CO)O[C@H]1O,inactive,inactive,,8.04%,inactive,-2.29%,inactive,inactive,-16.6%,6.05% (inactive),,,2.2% (inactive),-1.62% (inactive),-11.9% (inactive),-8.29% (inactive),inactive,-3.38% (inactive),inactive,inactive
CCCCCCCCCCO,inactive,inactive,-0.536% (inactive) and 2.82% (inactive),,inactive,-3.16% and -6.7%,inactive,inactive,-1.67% and -3.39%,,16.6% (inactive) and -15.4% (inactive),-0.272% (inactive) and -0.916% (inactive),-1.2% (inactive) and 0.559% (inactive),-0.236% (inactive) and 5.87% (inactive),-7.77% (inactive) and 2.22% (inactive),-9.96% (inactive) and -5.95% (inactive),inactive,,,inactive
CC(C)c1cccc(C(C)C)c1,inactive,inactive,-12.5% (inactive),-5.64%,inactive,-9.24%,inactive,inactive,-3.77%,-4.2% (inactive),-5.42% (inactive),-0.667% (inactive),2.18% (inactive),-1.99% (inactive),-8.28% (inactive),-5.18% (inactive),,-1.81% (inactive),inactive,inactive
CC(C)c1ccc(C(C)C)cc1,inactive,inactive,1.07% (inactive),,inactive,-15.2%,inactive,inactive,-15.9%,,,,0.903% (inactive),-2.48% (inactive),2.58% (inactive),4.22% (inactive),inactive,-0.628% (inactive),inactive,inactive
NCCCCCCCCCCCC(=O)O,inactive,inactive,8.75% (inactive),20.5%,inactive,-5.4%,inactive,inactive,-12%,2.61% (inactive),11.2% (inactive),-0.832% (inactive),-1.28% (inactive),-1.44% (inactive),4.58% (inactive),6.09% (inactive),inactive,-0.534% (inactive),inactive,
CC(C)(C)c1cccc(C(C)(C)C)c1O,inactive,inactive,-7.64% (inactive),-24.3%,inactive,-8.93%,inactive,inactive,-10.7%,-0.1% (inactive),16.3% (inactive),-0.872% (inactive),0.241% (inactive),-2.21% (inactive),-3.7% (inactive),0.51% (inactive),inactive,0.577% (inactive),inactive,
OC1CCC(C2CCCCC2)CC1 (configuration not stated),inactive,inactive,,-39.9%,inactive,-2.23%,inactive,inactive,-5.21%,6.85% (inactive),4.98% (inactive),,-1.51% (inactive),-0.35% (inactive),-10.1% (inactive),-12.9% (inactive),inactive,-2.53% (inactive),inactive,inactive
CC1(C)[C@@H](C=C(Cl)Cl)[C@@H]1C(=O)OCc1cccc(Oc2ccccc2)c1,inactive,inactive,,-21.4%,,,,,-10.2%,-8.61% (inactive),5.01% (inactive),,-0.62% (inactive),-0.645% (inactive),,-11.2% (inactive),,,,inactive
CCCCNS(=O)(=O)c1ccccc1,inactive,inactive,-1.82% (inactive),,inactive,,,inactive,-16.3%,,-5.57% (inactive),0.692% (inactive),0.36% (inactive),0.574% (inactive),-8.48% (inactive),-3.87% (inactive),inactive,-0.0697% (inactive),inactive,
CC(C)O.CC(C)O.CC(C)O.CC(C)O.[Ti],inactive,inactive,,-8.01%,inactive,-22.2%,inactive,inactive,-4.69%,1.54% (inactive),-6.47% (inactive),-1.08% (inactive),0.139% (inactive),-0.904% (inactive),-1.55% (inactive),-10.9% (inactive),inactive,-0.917% (inactive),inactive,inactive
